Measurements published in PubChem BioAssay (Tox21).
Values joined by “and” are separate entries in the source; they are usually repeats but may differ in a detail not shown here. Identical values can stand only once. Records with an inconclusive call do not appear. Active and inactive are the calls of the source. Unless noted, calls come from the whole dose curve; as a rule, active = well fitted curve in the direction sought with a large enough effect in the repeat runs; inconclusive = weak or mixed curves; inactive = no such curve, though single readings can be large; an effect the other way counts as inactive or inconclusive.

Experiments:
[1] = qHTS assay to identify small molecule antagonists of the glucocorticoid receptor (GR) signaling pathway - cell viability counter screen (AID 720693); note: nearly all actives have a fitted effect of over 55% in size; note: potency is the fitted concentration of half-maximal effect
[2] = qHTS assay for identifying genotoxic compounds that show differential cytotoxicity against isogenic chicken DT40 cell lines with known DNA damage response pathways - Rad54/Ku70 mutant cell line (AID 743015); note: nearly all actives have a fitted effect of over 60% in size; note: potency is the fitted concentration of half-maximal effect
[3] = biological target: Androgen receptor (Homo sapiens) (UniProt P10275); test: qHTS assay to identify small molecule antagonists of the androgen receptor (AR) signaling pathway (AID 743035; active = well fitted inhibition curve with a large enough effect in the signal ratio in the repeat runs, not every such curve was filed as active; the % refers to the signal ratio; note: potency is the fitted concentration of half-maximal effect)
Sequence of Androgen receptor (Homo sapiens) (P10275 whole entry, looked up): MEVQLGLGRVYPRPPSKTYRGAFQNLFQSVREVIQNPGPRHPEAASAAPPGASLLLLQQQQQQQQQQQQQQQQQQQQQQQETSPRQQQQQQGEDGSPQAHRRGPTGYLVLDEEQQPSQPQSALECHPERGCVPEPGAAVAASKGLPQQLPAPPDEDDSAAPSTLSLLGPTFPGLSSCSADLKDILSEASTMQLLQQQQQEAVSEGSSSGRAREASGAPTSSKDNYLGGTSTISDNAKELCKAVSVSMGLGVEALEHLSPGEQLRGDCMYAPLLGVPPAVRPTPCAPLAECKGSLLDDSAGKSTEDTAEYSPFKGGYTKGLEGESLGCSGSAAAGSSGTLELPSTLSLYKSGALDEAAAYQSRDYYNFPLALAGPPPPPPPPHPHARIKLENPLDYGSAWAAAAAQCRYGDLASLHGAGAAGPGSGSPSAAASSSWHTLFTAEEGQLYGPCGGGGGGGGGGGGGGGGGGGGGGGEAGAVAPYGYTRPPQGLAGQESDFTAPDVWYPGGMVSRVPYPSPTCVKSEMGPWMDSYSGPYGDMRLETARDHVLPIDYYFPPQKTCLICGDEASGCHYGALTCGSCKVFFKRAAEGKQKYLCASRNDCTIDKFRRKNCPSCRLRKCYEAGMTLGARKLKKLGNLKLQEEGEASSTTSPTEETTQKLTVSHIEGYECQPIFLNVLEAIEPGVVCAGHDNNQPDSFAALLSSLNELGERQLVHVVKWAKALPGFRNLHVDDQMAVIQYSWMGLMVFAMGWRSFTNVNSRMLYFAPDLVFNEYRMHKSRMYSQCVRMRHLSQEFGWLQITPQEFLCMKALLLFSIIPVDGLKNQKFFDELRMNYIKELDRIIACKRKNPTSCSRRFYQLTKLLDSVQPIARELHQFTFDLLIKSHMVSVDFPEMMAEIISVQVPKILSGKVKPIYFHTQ
In short: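 Using qHTS, AR-UAS-bla GripTite HEK293 cells received compound, then R1881, and were cultured 16 h at 37C/5% CO2 before a 2 h room-temperature LiveBLAzer B/G FRET substrate step and fluorescence measurement.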

[4] = biological target: Androgen receptor (Homo sapiens) (UniProt P10275); test: qHTS assay to identify small molecule agonists of the androgen receptor (AR) signaling pathway using the MDA cell line (AID 743040; note: nearly all actives have a fitted effect of over 20% in size)
In short: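 After a 5 h incubation at 37C and 0% CO2, MDA-kb2 reporter cells were dosed with compounds in DMSO and kept 16 h under the same conditions. Luciferase activity was then read as luminescence with ONE-Glo.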

[5] = qHTS assay to identify small molecule antagonists of the androgen receptor (AR) signaling pathway using the MDA cell line - cell viability counter screen (AID 743041; note: nearly all actives have a fitted effect of over 45% in size)
In short: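 R1881-driven MDA-kb2 AR-luc cells, 3,000/well, were dosed with library compounds for 16 h; cell health came from CellTiter-Fluor fluorescence in the reporter wells.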

[6] = biological target: Androgen receptor (Homo sapiens) (UniProt P10275); test: qHTS assay to identify small molecule antagonists of the androgen receptor (AR) signaling pathway using the MDA cell line (AID 743042; note: nearly all actives have a fitted effect of over 55% in size; note: potency is the fitted concentration of half-maximal effect)
In short: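 Antagonist mode: compounds plus R1881 agonist added to MDA-kb2 AR-luc cells, incubated 16 h at 37C. Luciferase reporter luminescence quantified, with multiplexed CellTiter-Fluor readout for cell viability.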

[7] = qHTS assay for identifying genotoxic compounds that show differential cytotoxicity against isogenic chicken DT40 cell lines with known DNA damage response pathways - wild type cell line (AID 743012); note: nearly all actives have a fitted effect of over 60% in size; note: potency is the fitted concentration of half-maximal effect
In short: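 Using parental DT40 (300 cells/well), compounds delivered in DMSO incubate 40 h at 37 C/5% CO2. CellTiter-Glo reagent then stands 30 min at room temperature, and luminescence gives cell viability.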

[8] = qHTS assay for identifying genotoxic compounds that show differential cytotoxicity against isogenic chicken DT40 cell lines with known DNA damage response pathways - Rev3 mutant cell line (AID 743014); note: nearly all actives have a fitted effect of over 55% in size; note: potency is the fitted concentration of half-maximal effect
[9] = qHTS assay to identify small molecule antagonists of the androgen receptor (AR) signaling pathway - cell viability counter screen (AID 743033; note: nearly all actives have a fitted effect of over 45% in size; note: potency is the fitted concentration of half-maximal effect)
[10] = biological target: Androgen receptor (Homo sapiens) (UniProt P10275); test: qHTS assay to identify small molecule agonists of the androgen receptor (AR) signaling pathway (AID 743036; active = well fitted activation curve with a large enough effect in the signal ratio in the repeat runs, with a control signal flat, not every such curve was filed as active; the % refers to the signal ratio)
In short: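 Beta-lactamase under UAS control, stably integrated in HEK293 GripTite cells, reports receptor activation. After 16 h compound treatment, cells received FRET substrate for 2 h at room temperature before fluorescence reading.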
% is set by controls: 0 for no effect and ±100 for the full control effect.

CC(=O)OC[C@H]1O[C@@H](n2ncc(=O)[nH]c2=O)[C@H](OC(C)=O)[C@@H]1OC(C)=O
active: Potency [2] 1.06 µM | Potency [3] 5.35 µM
inactive: Potency [1] | Potency [4] | Potency [5] | Potency [6]

CC(C)C[C@H]1C(=O)N2CCC[C@H]2[C@]2(O)O[C@](NC(=O)[C@@H]3C=C4c5cccc6[nH]c(Br)c(c56)C[C@H]4N(C)C3)(C(C)C)C(=O)N12
active: Potency [7] 5.31 µM and 11.6 µM | Potency [8] 10.6 µM and 7.34 µM | Potency [2] 7.5 µM and 10.4 µM
inactive: Potency [9] | Potency [5]

C#CCN(C)CCCOc1ccc(Cl)cc1Cl
inactive: Potency [1] | Potency [8] | Potency [9] | Potency [5]

c1ccc(-c2ccccn2)nc1
inactive: Potency [1] | Potency [9] | Potency [10] | Potency [4] | Potency [5] | Potency [6]
active: Potency [8] 24.3 µM

C[N+](C)(C)CCOC(=O)CCC(=O)OCC[N+](C)(C)C
inactive: Potency [7] | Potency [8] | Potency [2] | Potency [9] | Potency [5]

CCOC(=O)Cc1cccc2ccccc12
inactive: Potency [1] | Potency [2] | Potency [9] | Potency [5]

CC(=O)[O][Al]
inactive: Potency [1] | Potency [8] | Potency [2] | Potency [9] | Potency [5]

CCCCCC[C@@H](O)C/C=C\CCCCCCCC(=O)OC
inactive: Potency [7] | Potency [8] | Potency [2] | Potency [9] | Potency [3] | Potency [10] | Potency [4] | Potency [5] | Potency [6]

CC1CCC(=O)C1=O (configuration not stated)
inactive: Potency [7] | Potency [8] | Potency [2] | Potency [9] | Potency [5]

C[C@@H](c1ncncc1F)C(O)(Cn1cncn1)c1ccc(F)cc1F (some centres not stated)
inactive: Potency [7] | Potency [8] | Potency [2] | Potency [9] | Potency [3] | Potency [4] | Potency [5] | Potency [6]

Cc1cccc(Nc2ccccc2)c1
active: Potency [8] 30.6 µM | Potency [2] 48.6 µM
inactive: Potency [1] | Potency [10] | Potency [4] | Potency [5]

CCCn1cnc2c1c(=O)n(CCCCC(C)=O)c(=O)n2C
inactive: Potency [7] | Potency [8] | Potency [2] | Potency [9] | Potency [3] | Potency [10] | Potency [4] | Potency [5] | Potency [6]

CN1CCC(=C2c3ccccc3Sc3ccccc32)CC1
active: Potency [7] 5.31 µM | Potency [8] 5.96 µM | Potency [2] 8.41 µM | Potency [9] 23.9 µM | Potency [3] 26.8 µM | Potency [6] 29.8 µM
inactive: Potency [10] | Potency [4]

CCCCCCCCCCCC(=O)OC[C@@H](O)[C@H]1OC[C@H](OCCO)[C@H]1OCCO
active: Potency [8] 53.2 µM
inactive: Potency [1] | Potency [5]

O=[N+]([O-])c1ccc2[nH]ncc2c1
inactive: Potency [1] | Potency [9] | Potency [5]

CCOc1ccc(O)cc1
active: Potency [8] 54.5 µM
inactive: Potency [1] | Potency [9] | Potency [5]

CCCCCCCCCCO[C@@H]1O[C@H](CO)[C@@H](O)[C@H](O)[C@H]1O
inactive: Potency [1] | Potency [5]
active: Potency [8] 61.1 µM | Potency [2] 61.1 µM

CCOCC(O)COc1ccc(NC(=O)CC[S+](C)C)cc1 (configuration not stated)
inactive: Potency [1] | Potency [9] | Potency [5]

O=C1CCCCCCCCCCCC(=O)OCCO1
active: Potency [7] 54.5 µM | Potency [8] 27.3 µM | Potency [2] 27.3 µM
inactive: Potency [9] | Potency [4] | Potency [5] | Potency [6]

CCCCCCCCCCCCN1CCCCCC1=O
inactive: Potency [1] | Potency [9] | Potency [5]

O=C(Nc1ccc(S(=O)(=O)N2CCOCC2)cc1)c1cc(Cl)ccc1NS(=O)(=O)c1ccc(Cl)s1
active: Potency [1] 16.9 µM
inactive: Potency [9] | Potency [5]

CN(C)c1ccc(/C=C/c2ccc([N+](=O)[O-])cc2)cc1
inactive: viability change, negative = cytotoxic [1] 6.19% [at 7.04 µM] | activity change, negative = cytotoxicity [2] 1.06% [at 8.55 µM] | activity change, negative = cytotoxicity [9] 7.66% [at 7.04 µM] | viability change, negative = cytotoxic [5] -4.28% [at 8.47 µM]

CC(C)(O)c1ccc(CNC(=O)c2cccnc2Oc2ccc(F)cc2)cc1
inactive: Potency [1] | Potency [5]

CCO[C@H](Cc1ccc(OCCc2ccc(OS(C)(=O)=O)cc2)cc1)C(=O)O
inactive: Potency [7] | Potency [8] | Potency [2] | Potency [9] | Potency [3] | Potency [10] | Potency [4] | Potency [5] | Potency [6]

c1cc(CCCc2ccncc2)ccn1
inactive: Potency [1] | Potency [9] | Potency [5]

O=C(O)c1nc(Cl)c(Cl)c(Cl)c1Cl
inactive: Potency [1] | Potency [8] | Potency [9] | Potency [5]

NCC(=O)O
inactive: Potency [7] | Potency [8] | Potency [2] | Potency [9] | Potency [5]

COc1cc2nc(N3CCN(C(=O)C4COc5ccccc5O4)CC3)nc(N)c2cc1OC (configuration not stated)
inactive: Potency [1] | Potency [8] | Potency [9] | Potency [5]
